About 2,000 (36%) of roughly 5,500 compounds were called active. Not shown: some 18% with an inconclusive outcome. Some of the results follow. A number with no mark means an inactive call. Cut-off read from the data, not from the text of the source: active = normalized growth mostly below about 0.91 (no sharp cut-off); inconclusive = no clear call, values can overlap the other calls; inactive = mostly above about 0.92.
Experiment: chemical genetic growth profiling, strain panel (AID 1159580);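 note: tested at 20 µM; growth read once vehicle control cultures reached saturation at 30 °C; 1 = growth at the plate median or of vehicle wells; lower values mean less growth of the strain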
Settings: S. cerevisiae deletion strains, growth OD

CCCCCCNC(=O)n1cc(F)c(=O)[nH]c1=O
normalized growth (locus YAL021C, strain ccr4, hits give low values): 0.934 | normalized growth (locus YAL026C, strain drs2, hits give low values): 0.849 (active) | normalized growth (locus YAL030W, strain snc1, hits give low values): 0.96 | normalized growth (locus YBL061C, strain skt5, hits give low values): 0.972 | normalized growth (locus YBR009C, strain hhf1, hits give low values): 0.861 (active) | normalized growth (locus YBR023C, strain chs3, hits give low values): 0.937 | normalized growth (locus YBR171W, strain sec66, hits give low values): 0.996 | normalized growth (locus YBR231C, strain swc5, hits give low values): 0.988 | normalized growth (locus YBR279W, strain paf1, hits give low values): 0.834 (active) | normalized growth (locus YCL011C, strain gbp2, hits give low values): 0.91 | normalized growth (locus YCL016C, strain dcc1, hits give low values): 0.86 (active) | normalized growth (locus YCL069W, strain vba3, hits give low values): 0.842 (active) | normalized growth (locus YCR088W, strain abp1, hits give low values): 0.934 | normalized growth (locus YDL005C, strain med2, hits give low values): 0.941 | normalized growth (locus YDL040C, strain nat1, hits give low values): 0.991 | normalized growth (locus YDR001C, strain nth1, hits give low values): 0.995 | normalized growth (locus YDR069C, strain doa4, hits give low values): 0.803 (active) | normalized growth (locus YDR137W, strain rgp1, hits give low values): 0.553 (active) | normalized growth (locus YDR159W, strain sac3, hits give low values): 1.22 [resistant] (active) | normalized growth (locus YDR195W, strain ref2): 0.678 (active) | normalized growth (locus YDR297W, strain sur2, hits give low values): 0.978 | normalized growth (locus YDR334W, strain swr1, hits give low values): 0.93 | normalized growth (locus YDR335W, strain msn5, hits give low values): 0.782 (active) | normalized growth (locus YDR392W, strain spt3, hits give low values): 0.776 | normalized growth (locus YEL003W, strain gim4, hits give low values): 0.895 (active) | normalized growth (locus YEL037C, strain rad23, hits give low values): 0.894 (active) | normalized growth (locus YEL061C, strain CIN8 (second series), hits give low values): 0.95 | normalized growth (locus YER015W, strain faa2, hits give low values): 0.889 (active) | normalized growth (locus YER016W, strain bim1, hits give low values): 0.899 (active) | normalized growth (locus YER111C, strain swi4, hits give low values): 0.923 | normalized growth (locus YER155C, strain BEM2 (second series), hits give low values): 0.767 (active) | normalized growth (locus YFR010W, strain ubp6, hits give low values): 0.757 (active) | normalized growth (locus YGL167C, strain pmr1, hits give low values): 0.918 | normalized growth (locus YGL173C, strain kem1, hits give low values): 0.897 (active) | normalized growth (locus YGL227W, strain vid30, hits give low values): 0.99 | normalized growth (locus YGL240W, strain doc1, hits give low values): 0.971 | normalized growth (locus YGL253W, strain hxk2, hits give low values): 0.613 (active) | normalized growth (locus YHR013C, strain ard1, hits give low values): 0.933 | normalized growth (locus YHR027C, strain rpn1, hits give low values): 0.911 (active) | normalized growth (locus YHR030C, strain SLT2, hits give low values): 0.532 (active) | normalized growth (locus YHR079C, strain IRE1, hits give low values): 0.45 (active) | normalized growth (locus YHR142W, strain chs7, hits give low values): 0.741 (active) | normalized growth (locus YJL092W, strain hpr5, hits give low values): 0.912 (active) | normalized growth (locus YJL095W, strain BCK1 (second series), hits give low values): 0.945 | normalized growth (locus YJL095W, strain BCK1, hits give low values): 0.541 (active) | normalized growth (locus YJL115W, strain asf1, hits give low values): 0.941 | normalized growth (locus YJL129C, strain trk1, hits give low values): 0.76 (active) | normalized growth (locus YJL154C, strain vps35, hits give low values): 0.943 | normalized growth (locus YJL164C, strain tpk1, hits give low values): 0.865 (active) | normalized growth (locus YJL166W, strain qcr8, hits give low values): 0.902 (active) | normalized growth (locus YJR066W, strain TOR1, hits give low values): 0.407 (active) | normalized growth (locus YKL160W, strain elf1, hits give low values): 0.907 | normalized growth (locus YKR026C, strain gcn3, hits give low values): 0.993 | normalized growth (locus YKR091W, strain srl3, hits give low values): 0.975 | normalized growth (locus YLL001W, strain dnm1, hits give low values): 0.773 (active) | normalized growth (locus YLL026W, hits give low values): 0.974 | normalized growth (locus YLL041C, strain sdh2, hits give low values): 0.979 | normalized growth (locus YLR027C, strain aat2, hits give low values): 0.956 | normalized growth (locus YLR113W, strain HOG1, hits give low values): 0.607 (active) | normalized growth (locus YLR221C, strain rsa3, hits give low values): 0.697 (active) | normalized growth (locus YLR258W, strain gsy2, hits give low values): 0.884 (active) | normalized growth (locus YLR262C, strain YPT6 (second series), hits give low values): 0.528 (active) | normalized growth (locus YLR320W, strain mms22, hits give low values): 0.733 (active) | normalized growth (locus YLR342W, strain FKS1, hits give low values): 0.938 | normalized growth (locus YLR357W, strain rsc2, hits give low values): 0.803 (active) | normalized growth (locus YLR370C, strain arc18, hits give low values): 0.923 | normalized growth (locus YLR384C, strain iki3, hits give low values): 0.963 | normalized growth (locus YML120C, strain ndi1, hits give low values): 0.92 | normalized growth (locus YMR058W, strain fet3, hits give low values): 0.926 | normalized growth (locus YMR125W, strain sto1, hits give low values): 0.958 | normalized growth (locus YMR129W, hits give low values): 0.987 | normalized growth (locus YMR205C, strain PFK2, hits give low values): 0.898 | normalized growth (locus YMR231W, strain pep5, hits give low values): 0.942 | normalized growth (locus YNL071W, strain lat1, hits give low values): 0.891 (active) | normalized growth (locus YNL183C, strain NPR1, hits give low values): 0.48 (active) | normalized growth (locus YNL209W, strain ssb2, hits give low values): 0.959 | normalized growth (locus YNL248C, strain rpa49, hits give low values): 0.589 (active) | normalized growth (locus YNL322C, strain KRE1 (second series), hits give low values): 0.936 | normalized growth (locus YNR049C, strain mso1, hits give low values): 0.931 | normalized growth (locus YOR001W, strain rrp6, hits give low values): 0.257 (active) | normalized growth (locus YOR070C, strain gyp1, hits give low values): 0.958 | normalized growth (locus YOR080W, strain dia2, hits give low values): 0.968 | normalized growth (locus YOR083W, strain WHI5, hits give low values): 0.84 (active) | normalized growth (locus YOR106W, strain vam3, hits give low values): 0.668 (active) | normalized growth (locus YOR231W, strain MKK1, hits give low values): 0.41 (active) | normalized growth (locus YOR265W, strain rbl2, hits give low values): 0.968 | normalized growth (locus YOR270C, strain vph1, hits give low values): 0.518 (active) | normalized growth (locus YOR290C, strain snf2, hits give low values): 0.723 (active) | normalized growth (locus YPL051W, strain arl3, hits give low values): 0.843 (active) | normalized growth (locus YPL078C, strain atp4, hits give low values): 0.77 (active) | normalized growth (locus YPL106C, strain sse1, hits give low values): 0.722 (active) | normalized growth (locus YPL240C, strain hsp82, hits give low values): 0.978 | normalized growth (locus YPL256C, strain CLN2, hits give low values): 0.564 (active)
